In PubChem BioAssay (EPA / NIEHS) one finds outcome and AC50 data, which are given here for 20 compounds.

Active and inactive are the calls of the source. The calls were made as follows: active = hit-call score of the fitted dose curve at least 0.9, where 1 is the maximum; inactive = score below 0.9.

Holding throughout (conditions): mRNA level, 48 h; actives raise or lower the signal
Read-out in test [1]: Signal transducer and activator of transcription 3 (Homo sapiens) (UniProt P40763)
In words: LTEA_HepaRG_STAT3: Life Technologies and Expression Analysis (LTEA) Assay for Signal transducer and activator of transcription (STAT3) using HepaRG (AID 2283529). Summed up:
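STAT3 transcript quantified by qRT-PCR against three housekeeping genes (ACTB, GAPDH, POLR2A), fitted both directions relative to DMSO. HepaRG cultures exposed 48 h to eight half-log concentrations, top 100 uM, 0.5% DMSO, serum-free induction medium.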

Read-out in test [2]: solute carrier (SLCO1B1), SLCO1B1 (gene 10599)
In words: LTEA_HepaRG_SLCO1B1: Life Technologies and Expression Analysis (LTEA) Assay for solute carrier (SLCO1B1) using HepaRG (AID 2283530). Summed up:
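Differentiated human HepaRG cells were exposed for 48 h in serum-free induction medium to eight half-log concentrations, top 100 uM, in 0.5% DMSO. SLCO1B1 mRNA was measured by qRT-PCR, normalized to ACTB, GAPDH and POLR2A, and fitted bidirectionally against DMSO.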

Read-out in test [3]: sulfotransferase 2A1 (SULT2A1), SULT2A1 (gene 6822)
In words: LTEA_HepaRG_SULT2A1: Life Technologies and Expression Analysis (LTEA) Assay for sulfotransferase 2A1 (SULT2A1) using HepaRG (AID 2283531). Summed up:
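HepaRG human liver cells, 48 h exposure in serum-free induction medium to 8 half-log concentrations topping at 100 µM (0.5% DMSO), duplicate wells. SULT2A1 mRNA measured by TaqMan qRT-PCR, normalized to ACTB/GAPDH/POLR2A; bidirectional fit against DMSO.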

Read-out in test [4]: Transforming Growth Factor (TGFA), TGFA (gene 7039)
In words: LTEA_HepaRG_TGFA: Life Technologies and Expression Analysis (LTEA) Assay for Transforming Growth Factor (TGFA) using HepaRG (AID 2283532). Summed up: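 TGFA transcript quantified by qRT-PCR (Fluidigm arrays) against three housekeeping genes, after 48 hours chemical treatment of HepaRG cells. Top concentration 100 uM with half-log dilutions, 8 points, duplicates, 0.5% DMSO.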

Read-out in test [5]: Transforming Growth Factor (TGFB1), TGFB1 (gene 7040)
The test can be described thus: LTEA_HepaRG_TGFB1: Life Technologies and Expression Analysis (LTEA) Assay for Transforming Growth Factor (TGFB1) Transporter using HepaRG (AID 2283533). Summed up: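 Differentiated HepaRG cells exposed 48 hr in serum-free induction medium to eight half-log concentrations up to 100 uM (0.5% DMSO), duplicate; TGFB1 mRNA by TaqMan qRT-PCR normalised to ACTB, GAPDH, POLR2A; bidirectional fit against DMSO.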

Read-out in another test: TIMP1, TIMP1 (gene 7076)
The test can be described thus: LTEA_HepaRG_TIMP1: Life Technologies and Expression Analysis (LTEA) Assay for TIMP1 using HepaRG (AID 2283534).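 Also: TaqMan qRT-PCR signal normalized to ACTB GAPDH and POLR2A housekeeping genes.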 Summed up:
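Differentiated HepaRG cells exposed 48 h in serum-free induction medium, duplicates, eight half-log concentrations from 100 uM in 0.5% DMSO. TIMP1 mRNA by qRT-PCR normalized to ACTB, GAPDH, POLR2A; bidirectional fitting against DMSO.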

Read-out in test [6]: Tumor necrosis factor receptor 1 (TNFRSF1A), TNFRSF1A (gene 7132)
In words: LTEA_HepaRG_TNFRSF1A: Life Technologies and Expression Analysis (LTEA) Assay for Tumor necrosis factor receptor 1 (TNFRSF1A) using HepaRG (AID 2283535). Summed up: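 Differentiated HepaRG cells in serum-free induction medium, exposed 48 h in duplicate to 8 half-log concentrations up to 100 uM in 0.5% DMSO. TNFRSF1A mRNA by Fluidigm TaqMan qRT-PCR, normalized to ACTB, GAPDH, POLR2A; bidirectional fit.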

Read-out in test [7]: Thyroid Hormone Responsive (THRSP), THRSP (gene 7069)
The test can be described thus: LTEA_HepaRG_THRSP: Life Technologies and Expression Analysis (LTEA) Assay for Thyroid Hormone Responsive (THRSP) using HepaRG (AID 2283536). Summed up: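 THRSP transcript quantified by Fluidigm qRT-PCR against three housekeeping genes after 48 h chemical exposure of HepaRG cells in serum-free induction medium; eight-point half-log series, top 100 uM, 0.5% DMSO vehicle, duplicate wells.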

Read-out in test [8]: Cellular tumor antigen p53 (Homo sapiens) (UniProt P04637)
The test can be described thus: LTEA_HepaRG_TP53: Life Technologies and Expression Analysis (LTEA) Assay for Tumor Protein P53 (TP53) using HepaRG (AID 2283537). In outline:
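TP53 transcript measured by qRT-PCR, normalized to three housekeeping genes, after 48 h treatment of human HepaRG cultures with chemicals from 100 uM downward in half-log steps (0.5% DMSO vehicle, serum-free induction medium). Up- or down-regulation fitted against DMSO.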

Read-out in test [9]: UDP glucuronosyltransferase (UGT1A1), UGT1A1 (gene 54658)
The test can be described thus: LTEA_HepaRG_UGT1A1: Life Technologies and Expression Analysis (LTEA) Assay for UDP glucuronosyltransferase (UGT1A1) using HepaRG (AID 2283538). In outline: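 Cells are plated, cultured 48 h, switched to serum-free induction medium, then dosed 48 h at eight concentrations (max 100 uM, 0.5% DMSO). RNA is isolated and UGT1A1 expression measured by qRT-PCR; changes versus DMSO are fitted in both directions.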

Chain of Cellular tumor antigen p53 (Homo sapiens) (P04637 whole entry, looked up): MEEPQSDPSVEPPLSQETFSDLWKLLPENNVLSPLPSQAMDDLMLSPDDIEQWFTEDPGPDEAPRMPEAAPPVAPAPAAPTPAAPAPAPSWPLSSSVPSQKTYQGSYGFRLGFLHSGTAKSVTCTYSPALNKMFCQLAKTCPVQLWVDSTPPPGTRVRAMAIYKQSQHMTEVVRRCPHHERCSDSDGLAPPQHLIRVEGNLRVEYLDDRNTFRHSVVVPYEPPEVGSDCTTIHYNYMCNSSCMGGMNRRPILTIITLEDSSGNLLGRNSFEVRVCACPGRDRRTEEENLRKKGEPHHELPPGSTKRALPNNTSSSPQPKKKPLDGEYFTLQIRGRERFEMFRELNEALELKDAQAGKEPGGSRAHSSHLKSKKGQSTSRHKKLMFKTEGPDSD
Chain of Signal transducer and activator of transcription 3 (Homo sapiens) (P40763 whole entry, looked up): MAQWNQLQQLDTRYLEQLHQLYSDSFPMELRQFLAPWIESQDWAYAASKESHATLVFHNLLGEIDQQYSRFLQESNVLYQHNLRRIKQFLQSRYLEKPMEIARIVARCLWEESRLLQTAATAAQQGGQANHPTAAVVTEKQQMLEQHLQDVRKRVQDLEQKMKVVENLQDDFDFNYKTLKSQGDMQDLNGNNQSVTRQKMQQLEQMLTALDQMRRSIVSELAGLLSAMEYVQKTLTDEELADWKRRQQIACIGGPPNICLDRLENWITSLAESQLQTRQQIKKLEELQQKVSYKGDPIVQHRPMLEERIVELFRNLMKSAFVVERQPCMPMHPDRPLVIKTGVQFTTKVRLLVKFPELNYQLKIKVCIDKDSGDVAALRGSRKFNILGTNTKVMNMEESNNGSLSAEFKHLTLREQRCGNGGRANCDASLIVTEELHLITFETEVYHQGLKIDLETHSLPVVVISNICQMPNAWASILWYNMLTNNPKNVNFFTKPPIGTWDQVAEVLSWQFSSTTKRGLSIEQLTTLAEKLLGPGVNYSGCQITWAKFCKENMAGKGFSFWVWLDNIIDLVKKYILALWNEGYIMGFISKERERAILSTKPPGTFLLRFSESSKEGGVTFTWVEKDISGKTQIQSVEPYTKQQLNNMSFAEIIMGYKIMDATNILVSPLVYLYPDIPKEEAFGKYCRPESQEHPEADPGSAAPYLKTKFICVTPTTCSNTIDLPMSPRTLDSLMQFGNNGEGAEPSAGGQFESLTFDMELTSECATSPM

Turning to `OC1CCCCC1`, the outcome in [1] was “inactive”; in test [2], “inactive”; in [3] it was “inactive”; in test [4], “inactive”; in [5] it was “inactive”; with TIMP1, TIMP1 (gene 7076), “inactive”. Also, the outcome in [6], in test [7], in test [8] and in test [9] was inactive.
As for `O=C(OCCOCCOC(=O)c1ccccc1)c1ccccc1`, the outcome in [1] is “inactive”; in test [2] it was “inactive”; in test [3], “inactive”; in [4] it was “inactive”; in test [5], “inactive”; with TIMP1, TIMP1 (gene 7076), “inactive”. In addition, the result in test [6], in [7], in test [8] and in test [9] was inactive.
For orientation: AC50 means the concentration at which the activity in the assay is half-maximal. For the compound `CCCCCCCCCCCCCCCS(=O)(=O)Oc1ccccc1`, the outcome in test [1] is “inactive”; in test [2] it was “inactive”; in test [3] it was “inactive”; in [4], “inactive”; in test [5], “inactive”; with TIMP1, TIMP1 (gene 7076), “inactive”. Also, the call in test [6], in test [7] and in test [8] was inactive. The half-maximal activity concentration (AC50) in test [9] was 8.01 µM (active).
Take `NC(=O)N(O)[C@@H]1C=C[C@H](Oc2cccc(Oc3ccc(F)cc3)c2)C1`: the outcome was “inactive” in [1]; “inactive” in the test with TIMP1, TIMP1 (gene 7076); “inactive” in test [6]; “inactive” in [7]. Further, the concentration at half-maximal activity (AC50) in test [2] is 86.1 µM (active); in test [3], 76.5 µM (active); in [4] it was 76.2 µM (active); in test [5] it was 72.4 µM (active); in test [8], 50 µM (active); in test [9], 75.5 µM (active).
In the case of `CN1CCN(c2ccccc2/C=C2\SCCN(c3ccc(Cl)c(Cl)c3)C2=O)CC1`, the outcome was “inactive” in test [1]; “inactive” in test [2]; “inactive” in the test with TIMP1, TIMP1 (gene 7076); “inactive” in test [7]; “inactive” in test [8]. The concentration at half-maximal activity (AC50) in [3] was 93.2 µM (active); in [4], 96.2 µM (active); in test [5], 93.4 µM (active); in [6], 95.5 µM (active); in test [9], 50 µM (active).
As to `CCCCCCC(=O)O`, the outcome in test [1] was “inactive”; in test [2] it was “inactive”; in [3], “inactive”; in test [4] it was “inactive”; in test [5], “inactive”; with TIMP1, TIMP1 (gene 7076), “inactive”. The outcome in [6], in test [7], in [8] and in test [9] was inactive.
In the case of `CCOC(=O)CC(O)(CC(=O)OCC)C(=O)OCC`, the outcome in test [1] is “inactive”; in test [2], “inactive”; in test [3] it was “inactive”; in test [4] it was “inactive”; in [5], “inactive”; with TIMP1, TIMP1 (gene 7076), “inactive”. For the same compound, the result in test [6], in test [7], in test [8] and in test [9] was inactive.
In the case of `CC(C)CCCCCCOC(=O)CCCCC(=O)OCCCCCCC(C)C`, the outcome in test [1] was “inactive”; in [2], “inactive”; in test [3] it was “inactive”; in [4], “inactive”; in test [5], “inactive”; in the test with TIMP1, TIMP1 (gene 7076), “inactive”. Moreover, the outcome in [6], in [7], in [8] and in test [9] was inactive.
Consider `CC(C)(C)c1ccc(O)c(C(C)(C)C)c1`, for which the AC50 in test [1] is 9.92 µM (active); in test [6], 50 µM (active). Further, the outcome in [2] was “inactive”; in test [3], “inactive”; in test [4], “inactive”; in test [5], “inactive”; with TIMP1, TIMP1 (gene 7076) it was “inactive”; in test [7], “inactive”. For the same compound, the compound was called inactive in test [8] and in test [9].
Regarding `CCCOc1sc(C(=O)N2CCC(c3cc(CN)ccc3F)CC2)c(C)c1Br`, the outcome in [1] is “inactive”; in test [2] it was “inactive”; in [3] it was “inactive”; in test [4] it was “inactive”; in [5] it was “inactive”; with TIMP1, TIMP1 (gene 7076) it was “inactive”. The result in test [6], in [7], in test [8] and in [9] was inactive.
Regarding `N#C[C@@H]1CC(F)(F)CN1C(=O)CNC1CC2CCC(C1)N2c1ncccn1` (stereo not given in full), the AC50 in [1] is 12.5 µM (active). In addition, the outcome in test [2] is “inactive”; in [3] it was “inactive”; in test [4] it was “inactive”; in [5], “inactive”; with TIMP1, TIMP1 (gene 7076), “inactive”; in test [6], “inactive”. Moreover, the compound was classed as inactive in test [7], in [8] and in test [9].
In the case of `Cc1cc(C)c(O)c(C)c1`, the outcome in [1] was “inactive”; in [2], “inactive”; in [3] it was “inactive”; in test [4], “inactive”; in test [5], “inactive”; with TIMP1, TIMP1 (gene 7076) it was “inactive”. Also, the call in [6], in [7] and in test [8] was inactive. Moreover, the AC50 in test [9] is 8.27 µM (active).
For the compound `OC1CCC(C2CCCCC2)CC1` (stereo not given), the outcome in test [1] was “inactive”; in test [2] it was “inactive”; in test [3], “inactive”; in [4] it was “inactive”; in test [5] it was “inactive”; with TIMP1, TIMP1 (gene 7076) it was “inactive”. Also, the call in test [6], in test [7], in [8] and in test [9] was inactive.
As for `OCCC(F)(F)C(F)(F)C(F)(F)C(F)(F)C(F)(F)C(F)(F)F`, the outcome is “inactive” in [1]; “inactive” in test [2]; “inactive” in test [3]; “inactive” in test [4]; “inactive” in [5]; “inactive” with TIMP1, TIMP1 (gene 7076). Moreover, the outcome in [6], in [7], in [8] and in [9] was inactive.
In the case of `c1ccc2c(c1)Cc1ccccc1-2`, the outcome was “inactive” in test [1]; “inactive” in test [2]; “inactive” in test [3]; “inactive” in test [4]; “inactive” in [5]; “inactive” with TIMP1, TIMP1 (gene 7076). Further, the call in test [6], in test [7], in test [8] and in test [9] was inactive.
With `CC[C@H](C)[C@@H](C(=O)O)n1sc2ccccc2c1=O`, the outcome in test [1] was “inactive”; in test [2], “inactive”; in test [3], “inactive”; in test [4], “inactive”; in test [5] it was “inactive”; in the test with TIMP1, TIMP1 (gene 7076), “inactive”. The outcome in test [6], in test [7], in test [8] and in [9] was inactive.
With `COc1ccc([N+](=O)[O-])cc1N`, the outcome in test [1] is “inactive”; in test [2], “inactive”; in test [3], “inactive”; in test [4], “inactive”; in [5], “inactive”; with TIMP1, TIMP1 (gene 7076), “inactive”. For the same compound, the outcome in test [6] and in [8] was inactive. In addition, the results for the concentration at half-maximal activity (AC50) in test [7] and in test [9] were 9.92 µM (active) and 50 µM (active), respectively.
With `CC(C)(C)c1cccc(C(C)(C)C)c1O`, the outcome in [1] is “inactive”; in test [2] it was “inactive”; in [3], “inactive”; in test [4], “inactive”; in [5], “inactive”; with TIMP1, TIMP1 (gene 7076), “inactive”. Also, the outcome in test [6], in test [7], in test [8] and in test [9] was inactive.
Regarding `CCCCC(CC)COC(=O)CCCCC(=O)OCc1ccccc1` (stereo not given), the outcome in [1] is “inactive”; in [2] it was “inactive”; in [3], “inactive”; in test [4] it was “inactive”; in [5], “inactive”; with TIMP1, TIMP1 (gene 7076) it was “inactive”. The call in test [6], in test [7], in test [8] and in test [9] was inactive.
For `COCC(C)O` (stereo not given), the outcome in test [1] was “inactive”; in [2] it was “inactive”; in test [3], “inactive”; in test [4] it was “inactive”; in test [5] it was “inactive”; in the test with TIMP1, TIMP1 (gene 7076), “inactive”. In addition, the call in test [6], in test [7], in test [8] and in [9] was inactive.
